# Assays:
# Experiment in all cases: DAPPL (digital affinity profiling via proximity ligation, sequencing); 10 mM Tris-HCl pH 7.5, 50 mM NaCl, 1 mM DTT, 4% glycerol, room temperature, 30 min; GST-TFs on glutathione beads, 16-mer random dsDNA library, 0.1% formaldehyde crosslink after washing; high values mean tight binding
# FEV = molecular target: T1, FEV (Homo sapiens, UniProt Q99581 1-238); conditions: protein: recombinant; tags: N-terminal GST; dsDNA, one strand shown
# T1 sequence: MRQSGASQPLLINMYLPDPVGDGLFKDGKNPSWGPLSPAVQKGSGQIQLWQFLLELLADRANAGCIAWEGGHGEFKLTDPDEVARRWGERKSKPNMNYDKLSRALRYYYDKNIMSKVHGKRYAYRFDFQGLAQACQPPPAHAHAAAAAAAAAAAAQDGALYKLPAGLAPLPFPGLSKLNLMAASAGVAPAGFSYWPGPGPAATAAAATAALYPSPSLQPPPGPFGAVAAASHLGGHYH
# Outline: (§1)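 Sequencing on an Illumina NextSeq500 followed washing, crosslinking with 0.1% formaldehyde, proximity ligation (BsaI/T4 ligase, 1 h, 37 °C) and PCR amplification of pools that had been incubated for 30 min at room temperature with 200 nmole of a random double-stranded 16-mer DNA library in Tris/NaCl/DTT/glycerol buffer. Each pool held DNA-barcoded human transcription factors, expressed in yeast as GST fusions and captured on glutathione beads, plus a tag-only sample. Binding signal is a hexamer's read frequency for a factor divided by its frequency in the tag-only sample.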
# ETV5 = ETV5 (Homo sapiens, UniProt P41161 1-510); conditions: protein: recombinant; tags: N-terminal GST; dsDNA, one strand shown
# Sequence of ETV5 (P41161 whole entry): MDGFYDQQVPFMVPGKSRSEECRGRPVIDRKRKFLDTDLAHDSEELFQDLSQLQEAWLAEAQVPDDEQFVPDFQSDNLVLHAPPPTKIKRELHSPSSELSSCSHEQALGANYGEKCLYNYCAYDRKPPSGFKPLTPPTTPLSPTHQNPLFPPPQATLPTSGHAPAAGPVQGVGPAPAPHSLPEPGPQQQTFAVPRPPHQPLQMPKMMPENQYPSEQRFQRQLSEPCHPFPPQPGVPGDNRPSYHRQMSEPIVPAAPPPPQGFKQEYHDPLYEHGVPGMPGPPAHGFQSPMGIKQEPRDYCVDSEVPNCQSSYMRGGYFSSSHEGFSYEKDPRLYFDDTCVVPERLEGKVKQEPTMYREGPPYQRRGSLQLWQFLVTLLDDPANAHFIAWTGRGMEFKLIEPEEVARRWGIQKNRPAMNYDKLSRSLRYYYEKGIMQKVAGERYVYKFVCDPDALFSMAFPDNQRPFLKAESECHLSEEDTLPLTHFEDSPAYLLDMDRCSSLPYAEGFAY
# Outline: as §1
# HSF1 = HSF1 (Homo sapiens, UniProt Q00613 1-529); conditions: protein: recombinant; tags: N-terminal GST; chain copies: 3; dsDNA, one strand shown
# Sequence of HSF1 (Q00613 whole entry): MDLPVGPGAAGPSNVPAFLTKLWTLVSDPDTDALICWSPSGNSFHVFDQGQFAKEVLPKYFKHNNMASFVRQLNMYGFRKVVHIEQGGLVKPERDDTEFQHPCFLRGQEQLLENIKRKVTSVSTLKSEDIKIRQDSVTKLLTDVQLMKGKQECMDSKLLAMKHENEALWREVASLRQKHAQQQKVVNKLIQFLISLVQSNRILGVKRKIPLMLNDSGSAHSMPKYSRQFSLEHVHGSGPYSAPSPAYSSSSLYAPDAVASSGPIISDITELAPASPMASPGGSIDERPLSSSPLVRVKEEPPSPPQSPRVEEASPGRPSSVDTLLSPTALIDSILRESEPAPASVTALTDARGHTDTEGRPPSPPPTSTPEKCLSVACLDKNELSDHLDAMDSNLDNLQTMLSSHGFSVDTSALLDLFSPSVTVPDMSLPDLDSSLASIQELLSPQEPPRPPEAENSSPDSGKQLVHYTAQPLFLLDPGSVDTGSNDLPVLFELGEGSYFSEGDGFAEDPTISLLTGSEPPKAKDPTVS
# Outline: as §1
# SPIC = molecular target: T2, SPIC (Homo sapiens, UniProt Q8N5J4 1-248); conditions: protein: recombinant; tags: N-terminal GST; dsDNA, one strand shown
# T2 sequence: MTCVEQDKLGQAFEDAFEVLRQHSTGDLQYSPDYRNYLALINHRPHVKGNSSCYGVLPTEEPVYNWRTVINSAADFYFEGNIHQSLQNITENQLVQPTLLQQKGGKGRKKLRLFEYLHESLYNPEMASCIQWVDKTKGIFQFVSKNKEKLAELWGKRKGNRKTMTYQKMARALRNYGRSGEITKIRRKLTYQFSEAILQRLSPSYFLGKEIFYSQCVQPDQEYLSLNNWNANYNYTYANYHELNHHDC
# Outline: as §1
# ELF4 = ELF4 (Homo sapiens, UniProt Q99607 1-663); conditions: protein: recombinant; tags: N-terminal GST; dsDNA, one strand shown
# Sequence of ELF4 (Q99607 whole entry): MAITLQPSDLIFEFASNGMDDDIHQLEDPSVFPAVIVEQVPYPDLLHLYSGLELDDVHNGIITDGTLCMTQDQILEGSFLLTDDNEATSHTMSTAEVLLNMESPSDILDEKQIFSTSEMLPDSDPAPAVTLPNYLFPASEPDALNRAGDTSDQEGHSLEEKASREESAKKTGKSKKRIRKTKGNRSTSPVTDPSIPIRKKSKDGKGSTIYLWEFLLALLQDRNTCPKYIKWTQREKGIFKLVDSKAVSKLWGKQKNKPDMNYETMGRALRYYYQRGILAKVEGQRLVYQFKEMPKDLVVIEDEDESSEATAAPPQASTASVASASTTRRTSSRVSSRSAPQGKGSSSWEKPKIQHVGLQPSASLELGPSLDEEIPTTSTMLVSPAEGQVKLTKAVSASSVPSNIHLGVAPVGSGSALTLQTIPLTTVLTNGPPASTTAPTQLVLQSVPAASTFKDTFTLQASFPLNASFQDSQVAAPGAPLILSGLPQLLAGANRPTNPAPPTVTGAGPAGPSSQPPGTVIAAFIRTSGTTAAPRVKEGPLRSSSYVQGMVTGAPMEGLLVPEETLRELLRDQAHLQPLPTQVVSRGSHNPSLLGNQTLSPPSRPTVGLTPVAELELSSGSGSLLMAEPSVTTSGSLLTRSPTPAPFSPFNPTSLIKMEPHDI
# Outline: as §1
# ELK4 = molecular target: T3, ELK4 (Homo sapiens, UniProt P28324-2 1-405); conditions: protein: recombinant; tags: N-terminal GST; dsDNA, one strand shown
# T3 sequence: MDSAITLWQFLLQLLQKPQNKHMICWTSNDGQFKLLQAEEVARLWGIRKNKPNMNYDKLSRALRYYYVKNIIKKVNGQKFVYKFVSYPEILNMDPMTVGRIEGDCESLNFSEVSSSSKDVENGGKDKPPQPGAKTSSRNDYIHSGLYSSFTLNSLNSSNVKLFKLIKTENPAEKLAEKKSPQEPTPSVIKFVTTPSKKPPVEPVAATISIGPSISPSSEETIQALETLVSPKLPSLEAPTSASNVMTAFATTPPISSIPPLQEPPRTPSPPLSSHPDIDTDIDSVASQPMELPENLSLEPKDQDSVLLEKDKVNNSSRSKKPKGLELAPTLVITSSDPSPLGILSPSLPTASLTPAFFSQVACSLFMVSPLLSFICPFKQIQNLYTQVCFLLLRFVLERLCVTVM
# Outline: as §1
# ETV2 = molecular target: T4, ETV2 (Homo sapiens, UniProt O00321 1-342); conditions: protein: recombinant; tags: N-terminal GST; dsDNA, one strand shown
# T4 sequence: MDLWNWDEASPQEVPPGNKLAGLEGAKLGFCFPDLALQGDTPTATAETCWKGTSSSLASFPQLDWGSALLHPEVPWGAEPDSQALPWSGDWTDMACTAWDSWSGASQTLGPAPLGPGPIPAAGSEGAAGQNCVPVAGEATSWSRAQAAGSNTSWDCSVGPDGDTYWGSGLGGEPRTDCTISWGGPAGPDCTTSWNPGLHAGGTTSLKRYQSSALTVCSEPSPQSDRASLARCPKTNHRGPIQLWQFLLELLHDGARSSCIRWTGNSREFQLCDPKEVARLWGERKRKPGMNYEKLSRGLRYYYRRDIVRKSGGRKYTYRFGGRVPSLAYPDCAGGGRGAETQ
# Outline: as §1
# ELF3 = molecular target: T5, ELF3 (Homo sapiens, UniProt P78545 1-371); conditions: protein: recombinant; tags: N-terminal GST; dsDNA, one strand shown
# T5 sequence: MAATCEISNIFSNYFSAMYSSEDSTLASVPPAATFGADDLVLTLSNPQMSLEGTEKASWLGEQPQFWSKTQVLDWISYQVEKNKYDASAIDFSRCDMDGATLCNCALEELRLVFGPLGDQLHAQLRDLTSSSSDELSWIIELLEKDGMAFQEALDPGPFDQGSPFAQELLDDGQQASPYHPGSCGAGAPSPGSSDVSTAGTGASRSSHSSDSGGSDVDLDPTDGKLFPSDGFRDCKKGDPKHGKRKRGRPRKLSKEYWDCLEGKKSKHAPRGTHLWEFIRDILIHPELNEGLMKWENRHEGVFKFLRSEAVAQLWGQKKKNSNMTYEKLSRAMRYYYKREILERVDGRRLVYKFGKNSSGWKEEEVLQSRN
# Outline: as §1
# CRX = CRX (Homo sapiens, UniProt O43186 1-299); conditions: protein: recombinant; tags: N-terminal GST; dsDNA, one strand shown
# Sequence of CRX (O43186 whole entry): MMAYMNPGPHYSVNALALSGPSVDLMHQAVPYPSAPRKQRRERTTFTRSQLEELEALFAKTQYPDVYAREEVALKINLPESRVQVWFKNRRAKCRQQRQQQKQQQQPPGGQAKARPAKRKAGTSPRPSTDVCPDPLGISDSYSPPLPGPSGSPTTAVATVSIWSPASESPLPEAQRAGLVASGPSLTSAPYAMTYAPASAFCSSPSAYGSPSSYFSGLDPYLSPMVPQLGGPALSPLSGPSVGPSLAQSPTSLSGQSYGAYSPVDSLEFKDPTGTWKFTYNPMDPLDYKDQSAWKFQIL
# Outline: as §1
# ETV1 = ETV1 (Homo sapiens, UniProt P50549 1-477); conditions: protein: recombinant; tags: N-terminal GST; dsDNA, one strand shown
# Sequence of ETV1 (P50549 whole entry): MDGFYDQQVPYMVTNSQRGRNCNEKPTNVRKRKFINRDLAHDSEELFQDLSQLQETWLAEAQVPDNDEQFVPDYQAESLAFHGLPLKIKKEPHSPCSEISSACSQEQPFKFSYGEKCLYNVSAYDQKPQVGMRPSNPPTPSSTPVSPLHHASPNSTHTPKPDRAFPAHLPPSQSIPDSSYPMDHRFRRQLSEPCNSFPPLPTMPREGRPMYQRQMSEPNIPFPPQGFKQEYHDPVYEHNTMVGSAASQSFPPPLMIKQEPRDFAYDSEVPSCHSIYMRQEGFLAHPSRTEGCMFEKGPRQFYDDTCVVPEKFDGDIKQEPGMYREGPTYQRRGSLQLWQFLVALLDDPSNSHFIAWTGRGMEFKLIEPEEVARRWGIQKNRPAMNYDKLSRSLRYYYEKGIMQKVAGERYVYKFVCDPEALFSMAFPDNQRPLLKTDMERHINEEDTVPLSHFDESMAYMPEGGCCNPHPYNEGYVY
# Outline: as §1
# ERF = molecular target: T6, ERF (Homo sapiens, UniProt P50548 1-548); conditions: protein: recombinant; tags: N-terminal GST; dsDNA, one strand shown
# T6 sequence: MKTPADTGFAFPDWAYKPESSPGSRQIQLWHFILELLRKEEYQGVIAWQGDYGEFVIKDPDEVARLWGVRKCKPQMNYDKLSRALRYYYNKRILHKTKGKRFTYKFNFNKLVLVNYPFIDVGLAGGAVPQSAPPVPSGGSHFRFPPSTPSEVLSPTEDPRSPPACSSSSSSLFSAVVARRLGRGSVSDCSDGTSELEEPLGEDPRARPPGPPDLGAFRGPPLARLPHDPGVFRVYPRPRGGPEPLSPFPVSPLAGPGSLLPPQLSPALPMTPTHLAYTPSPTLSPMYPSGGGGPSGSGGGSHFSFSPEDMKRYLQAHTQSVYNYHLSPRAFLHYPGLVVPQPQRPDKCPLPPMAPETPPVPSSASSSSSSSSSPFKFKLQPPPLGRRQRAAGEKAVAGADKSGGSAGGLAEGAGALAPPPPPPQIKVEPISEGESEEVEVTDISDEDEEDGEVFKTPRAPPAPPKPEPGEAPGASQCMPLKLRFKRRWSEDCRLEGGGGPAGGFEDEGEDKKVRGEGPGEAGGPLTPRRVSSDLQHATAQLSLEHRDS
# Outline: as §1
# ETV3L = molecular target: T7, ETV3L (Homo sapiens, UniProt Q6ZN32 1-361); conditions: protein: recombinant; tags: N-terminal GST; dsDNA, one strand shown
# T7 sequence: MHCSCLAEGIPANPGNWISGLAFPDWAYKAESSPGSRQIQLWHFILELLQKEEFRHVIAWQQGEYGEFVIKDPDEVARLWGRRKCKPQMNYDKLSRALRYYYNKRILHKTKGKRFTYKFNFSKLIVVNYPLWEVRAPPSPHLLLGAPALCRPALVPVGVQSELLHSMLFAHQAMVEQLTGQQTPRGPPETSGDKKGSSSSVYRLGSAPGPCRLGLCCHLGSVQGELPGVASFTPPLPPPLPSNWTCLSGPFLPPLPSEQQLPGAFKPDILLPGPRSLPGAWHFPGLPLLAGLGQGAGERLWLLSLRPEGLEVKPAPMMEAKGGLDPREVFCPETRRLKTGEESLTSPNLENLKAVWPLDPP
# Outline: as §1
# ETS2 = molecular target: T8, ETS2 (Homo sapiens, UniProt P15036 1-469); conditions: protein: recombinant; tags: N-terminal GST; dsDNA, one strand shown
# T8 sequence: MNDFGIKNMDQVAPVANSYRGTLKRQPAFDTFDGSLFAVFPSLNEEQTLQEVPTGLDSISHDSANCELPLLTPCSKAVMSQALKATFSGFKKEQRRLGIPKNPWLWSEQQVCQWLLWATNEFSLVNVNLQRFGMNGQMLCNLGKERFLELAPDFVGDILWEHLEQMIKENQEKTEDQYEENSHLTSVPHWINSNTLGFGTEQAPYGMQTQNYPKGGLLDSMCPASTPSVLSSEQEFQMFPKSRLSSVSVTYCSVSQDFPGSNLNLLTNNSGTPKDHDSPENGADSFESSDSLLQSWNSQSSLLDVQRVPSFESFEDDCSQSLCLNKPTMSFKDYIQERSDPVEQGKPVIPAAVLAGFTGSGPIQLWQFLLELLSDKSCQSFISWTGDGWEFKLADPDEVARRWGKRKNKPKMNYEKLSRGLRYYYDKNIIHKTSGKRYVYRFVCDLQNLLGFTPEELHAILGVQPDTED
# Outline: as §1
# SPDEF = molecular target: T9, SPDEF (Homo sapiens, UniProt O95238 1-335); conditions: protein: recombinant; tags: N-terminal GST; dsDNA, one strand shown
# T9 sequence: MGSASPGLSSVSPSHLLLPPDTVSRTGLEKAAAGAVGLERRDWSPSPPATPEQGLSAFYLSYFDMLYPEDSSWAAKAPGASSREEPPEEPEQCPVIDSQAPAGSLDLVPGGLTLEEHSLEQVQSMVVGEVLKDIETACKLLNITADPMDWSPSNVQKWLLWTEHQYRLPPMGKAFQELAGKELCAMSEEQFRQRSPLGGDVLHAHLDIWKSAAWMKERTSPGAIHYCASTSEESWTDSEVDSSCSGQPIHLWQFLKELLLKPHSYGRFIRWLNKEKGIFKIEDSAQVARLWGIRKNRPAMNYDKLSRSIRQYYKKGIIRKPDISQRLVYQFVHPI
# Outline: as §1
# ETV7 = molecular target: T10, ETV7 (Homo sapiens, UniProt Q9Y603 1-341); conditions: protein: recombinant; tags: N-terminal GST; dsDNA, one strand shown
# T10 sequence: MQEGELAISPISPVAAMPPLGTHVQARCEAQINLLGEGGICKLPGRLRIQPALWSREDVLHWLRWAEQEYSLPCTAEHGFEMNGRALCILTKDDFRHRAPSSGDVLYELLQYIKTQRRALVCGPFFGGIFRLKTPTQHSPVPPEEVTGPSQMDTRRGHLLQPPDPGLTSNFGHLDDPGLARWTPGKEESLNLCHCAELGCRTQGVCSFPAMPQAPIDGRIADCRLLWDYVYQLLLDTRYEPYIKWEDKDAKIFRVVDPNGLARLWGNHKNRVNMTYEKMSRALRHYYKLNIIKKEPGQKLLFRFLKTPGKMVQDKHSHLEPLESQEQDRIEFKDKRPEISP
# Outline: as §1
# ELF5 = molecular target: T11, ELF5 (Homo sapiens, UniProt Q9UKW6-2 1-255); conditions: protein: recombinant; tags: N-terminal GST; dsDNA, one strand shown
# T11 sequence: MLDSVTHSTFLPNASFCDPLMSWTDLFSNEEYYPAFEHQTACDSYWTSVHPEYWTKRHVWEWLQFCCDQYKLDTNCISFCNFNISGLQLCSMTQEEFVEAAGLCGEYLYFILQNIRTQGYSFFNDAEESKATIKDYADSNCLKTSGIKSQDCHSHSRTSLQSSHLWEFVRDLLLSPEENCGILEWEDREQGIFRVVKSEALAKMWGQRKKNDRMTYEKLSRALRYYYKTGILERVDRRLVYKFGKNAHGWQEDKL
# Outline: as §1
# ETV3 = molecular target: T12, ETV3 (Homo sapiens, UniProt P41162-2 1-143); conditions: protein: recombinant; tags: N-terminal GST; dsDNA, one strand shown
# T12 sequence: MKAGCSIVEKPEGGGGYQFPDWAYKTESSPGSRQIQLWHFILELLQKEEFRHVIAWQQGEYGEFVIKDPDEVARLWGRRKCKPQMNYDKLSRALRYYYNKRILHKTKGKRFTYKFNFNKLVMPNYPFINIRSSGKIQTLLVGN
# Outline: as §1
# ETV6 = ETV6 (Homo sapiens, UniProt P41212 1-452); conditions: protein: recombinant; tags: N-terminal GST; dsDNA, one strand shown
# Sequence of ETV6 (P41212 whole entry): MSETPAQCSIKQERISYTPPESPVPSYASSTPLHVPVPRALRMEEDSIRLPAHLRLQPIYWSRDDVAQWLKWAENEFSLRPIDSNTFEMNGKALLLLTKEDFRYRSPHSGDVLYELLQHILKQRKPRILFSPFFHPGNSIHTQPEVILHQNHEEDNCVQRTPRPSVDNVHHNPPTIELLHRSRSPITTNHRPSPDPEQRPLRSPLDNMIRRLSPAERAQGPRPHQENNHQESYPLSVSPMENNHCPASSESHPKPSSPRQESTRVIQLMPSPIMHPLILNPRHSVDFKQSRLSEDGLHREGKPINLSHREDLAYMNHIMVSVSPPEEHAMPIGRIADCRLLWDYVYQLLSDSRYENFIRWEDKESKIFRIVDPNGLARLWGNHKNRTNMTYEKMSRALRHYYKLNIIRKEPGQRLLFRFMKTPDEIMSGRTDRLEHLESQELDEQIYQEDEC
# Outline: as §1
sequence,measurement,setting,value
CACTTG,binding signal,FEV,"1.33 fold enrichment (6-mer frequency, TF over GST control)"
same,binding signal,ETV5,"1.41 fold enrichment (6-mer frequency, TF over GST control)"
same,binding signal,HSF1,"1.12 fold enrichment (6-mer frequency, TF over GST control)"
same,binding signal,SPIC,"1.12 fold enrichment (6-mer frequency, TF over GST control)"
same,binding signal,ELF4,"1.45 fold enrichment (6-mer frequency, TF over GST control)"
same,binding signal,ELK4,"1.43 fold enrichment (6-mer frequency, TF over GST control)"
same,binding signal,ETV2,"1.36 fold enrichment (6-mer frequency, TF over GST control)"
same,binding signal,ELF3,"1.41 fold enrichment (6-mer frequency, TF over GST control)"
same,binding signal,CRX,"1.1 fold enrichment (6-mer frequency, TF over GST control)"
same,binding signal,ETV1,"1.36 fold enrichment (6-mer frequency, TF over GST control)"
same,binding signal,ERF,"1.41 fold enrichment (6-mer frequency, TF over GST control)"
same,binding signal,ETV3L,"1.22 fold enrichment (6-mer frequency, TF over GST control)"
same,binding signal,ETS2,"1.32 fold enrichment (6-mer frequency, TF over GST control)"
same,binding signal,SPDEF,"1.35 fold enrichment (6-mer frequency, TF over GST control)"
same,binding signal,ETV7,"1.37 fold enrichment (6-mer frequency, TF over GST control)"
same,binding signal,ELF5,"1.33 fold enrichment (6-mer frequency, TF over GST control)"
same,binding signal,ETV3,"1.39 fold enrichment (6-mer frequency, TF over GST control)"
same,binding signal,ETV6,"1.31 fold enrichment (6-mer frequency, TF over GST control)"

# Source: PMC7862700, “An all-to-all approach to the identification of sequence-specific readers for epigenetic DNA modifications on cytosine”
